# Bioassay records (PubChem BioAssay)
# The list is not random: actives were taken first. Their share in the collection is about 3.4%.
# MITF inh: inhibitors of human MITF | O75030 | AlphaScreen MITF homodimerization, bead proximity signal | inhibition, % at 2.6 µM | 0.91% of 650,000 active; in the data active = inhibition above about 50%;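 note: 0% = vehicle wells with protein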
# GPR151 activ: activates the human receptor GPR151. activation, % at 11.2 µM. 1% of 650,000 active. PathHunter beta-arrestin GPR151 cells, luminescence. Q8TDV0; in the data active = activation above about 4.9%;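 note: 0% = median of compound wells and 100% = cells with positive control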
# FBW7 act: activators of human E3 ligase FBW7 | AlphaScreen FBW7–phospho-cyclin E peptide binding, activator screen | Q969H0 | AID 1259310 | 0.13% of 650,000 active | normalized activity (activation), % at 26.1 µM; in the data active = normalized activity above about 1.9%;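 note: purified mutant Fbw7 with reduced substrate affinity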
# Target sequence (Q969H0 whole entry, looked up): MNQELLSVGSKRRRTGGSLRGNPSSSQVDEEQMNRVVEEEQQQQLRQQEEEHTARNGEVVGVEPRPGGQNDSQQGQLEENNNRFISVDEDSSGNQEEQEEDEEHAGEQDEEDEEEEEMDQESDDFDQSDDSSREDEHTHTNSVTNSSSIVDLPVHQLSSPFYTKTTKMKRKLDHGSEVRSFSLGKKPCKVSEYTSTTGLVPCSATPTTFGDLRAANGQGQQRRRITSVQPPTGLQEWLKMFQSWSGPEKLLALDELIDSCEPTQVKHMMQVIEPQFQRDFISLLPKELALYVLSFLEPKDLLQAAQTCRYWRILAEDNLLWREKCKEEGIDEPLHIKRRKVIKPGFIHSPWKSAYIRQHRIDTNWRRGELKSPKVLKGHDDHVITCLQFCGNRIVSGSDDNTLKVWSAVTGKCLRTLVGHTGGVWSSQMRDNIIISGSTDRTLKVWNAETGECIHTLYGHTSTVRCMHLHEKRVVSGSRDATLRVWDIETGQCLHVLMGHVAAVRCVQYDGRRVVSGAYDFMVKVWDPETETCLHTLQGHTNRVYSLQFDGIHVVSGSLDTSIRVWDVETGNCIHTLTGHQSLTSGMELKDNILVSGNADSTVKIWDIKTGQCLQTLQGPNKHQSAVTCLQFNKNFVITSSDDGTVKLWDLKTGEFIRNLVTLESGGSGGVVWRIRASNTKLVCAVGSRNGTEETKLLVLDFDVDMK
# TEAD-YAP inh: TEAD-YAP interaction inhibition. HEK-TIYL cells, TEAD-Gal4/YAP UAS-luciferase luminescence. inhibition, % at 9.12 µM. 1.4% of 640,000 active; in the data active = inhibition above about 32%;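 note: 0% = median of test compound wells and 100% = reference inhibitor wells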
# GPR151 confirm: confirmation of human GPR151 activators; shares compounds with GPR151 activ; GPR151 PathHunter beta-arrestin cells, luminescence, 90 min; % of EA-reagent control over plate median; activation, % at 11.2 µM; 6,700 tested, under 10 active; AID 1508609;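 active = mean percent activation across replicates above the confirmation screen cutoff of 4.91%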
# GPR119 ag: activates human GPR119 in a GPR151 counter-screen. AID 1508611. activation, % at 11.2 µM. GPR119 PathHunter beta-arrestin cells, luminescence, 90 min; 0 = compound-well median, 100 = enzyme-acceptor control. shares compounds with GPR151 activ. 0.3% of 6,700 active;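 active = mean percent activation in the counterscreen above 29.09%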;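 note: counterscreen on off-target GPR119 to flag nonselective hits from the GPR151 activator screen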
# Starred values were filed as active, the others as inactive; x = no result given.
SMILES,MITF inh,GPR151 activ,FBW7 act,TEAD-YAP inh,GPR151 confirm,GPR119 ag
O=C(Oc1cccc(NC(=O)c2ccco2)c1)c1cccc(S(=O)(=O)N2CCOCC2)c1,18.0,-3.3,0.6,-12.2,x,x
CC1=C(C#N)C(=O)NC(=O)/C1=C\c1ccc(-c2cccc(C(=O)OC(C)C)c2)o1,5.5,5.0*,0.1,14.4,-0.6,7.6
Cc1ccccc1N1C(=O)NC(=O)/C(=C\c2ccc(-c3ccccc3C(=O)O)o2)C1=O,19.4,0.0,0.1,6.0,x,x
O=S(=O)(c1ccc(F)cc1)N1CCCN(Cc2c(F)cccc2F)CC1,8.3,-0.8,0.1,2.8,x,x
Cc1nn(C(=O)c2ccc(Cl)cc2)c(C)c1Cl,17.3,-0.3,-0.1,-7.7,x,x
COC(=O)c1ccc(CN(c2ccccn2)S(=O)(=O)c2ccccc2)cc1,28.1,7.3*,0.2,12.6,0.5,4.2
Cc1cccc(Nc2nc3nonc3nc2N/N=C/c2ccc3c(c2)OCO3)c1,-0.4,0.4,0.0,-6.2,x,x
CCN1CCSc2ccc(C(=O)NCC3CCCO3)cc21 (stereo unspecified),5.7,8.1*,0.1,-4.7,-0.5,-6.1
CC(=O)c1ccc(NC(=O)c2nc3nc(C)cc(C)n3n2)cc1,-5.0,-2.0,0.0,-6.8,x,x
Cc1cccc(N2CCN(c3ncnc4c3c(-c3ccccc3)cn4-c3ccc(F)cc3)CC2)c1C,4.7,0.0,0.1,-4.5,x,x
CN(C)c1ccc(/C=N\NC(=O)CN2CCN(Cc3ccccc3)CC2)cc1,-4.3,0.6,0.2,4.6,x,x
C=Cc1ccc(Cn2c(C(=O)OC)c(NC(C)=O)c3c(C)c(C)sc32)cc1,-1.7,5.4*,-0.1,-2.0,-0.5,-14.9
CCOC(=O)CCCN(Cc1ccc(Cl)cc1Cl)S(=O)(=O)c1ccc(F)c(C)c1,15.2,5.0*,0.5,11.6,0.0,-14.3
COc1ccc(/C(C)=N/NC(=O)c2ccccc2Br)cc1,19.6,5.7*,0.2,-10.2,0.2,5.8
COc1ccc(S(=O)(=O)N2CCCCC2)cc1[N+](=O)[O-],4.9,5.0*,0.0,4.3,0.0,-2.6
N#C/C(=C\c1ccc(-c2ccc(F)cc2)o1)C(=O)NCC1CCCO1 (stereo unspecified),-3.3,5.5*,0.0,1.3,-0.7,2.2
CCSc1nnc(NC(=O)c2cc(Cl)ccc2Cl)s1,1.5,-1.4,-0.1,2.5,x,x
COCCCNCCOc1ccc(OCc2ccccc2)cc1,46.5,-2.4,0.4,-22.0,x,x
COc1ccc(-c2noc(N3CCCC(C(=O)Nc4ccccc4OC)C3)n2)cc1 (stereo unspecified),0.3,10.1*,0.2,-6.5,-0.4,-1.0
CC1=C(C(=O)OC2CCC(C)CC2)C(c2ccc3c(c2)OCO3)NC(=O)N1 (stereo unspecified),6.6,-0.6,0.0,4.1,x,x
CN=C1SC(CC(=O)Nc2ccc(N(C)C)cc2)C(=O)N1C (stereo unspecified),9.9,0.0,0.1,1.3,x,x
O=C(Nc1nc(-c2ccccc2)c(C(=O)c2ccccc2)s1)c1ccccc1[N+](=O)[O-],1.8,5.0*,0.2,13.8,0.9,9.3
CCOc1ccccc1Nc1ccc(C(=O)N2CCCC2)cn1,12.9,8.7*,0.0,8.0,0.3,4.3
Cc1ccc(S(=O)(=O)N2C(=O)CCC2C(=O)O/N=C(\N)c2cccnc2)cc1 (stereo unspecified),3.3,5.2*,0.0,1.8,1.2,7.0
C=CCc1cccc(C)c1OCCCN1CCN(C)CC1,43.1,-1.7,0.1,0.2,x,x
SMILES,MITF inh,GPR151 activ,FBW7 act,TEAD-YAP inh,GPR151 confirm,GPR119 ag
COc1ccc(-c2csc(/C(C#N)=C/Nc3ccc(F)c([N+](=O)[O-])c3)n2)cc1OC,-2.7,5.2*,0.0,0.5,2.7,8.4
Cc1ccccc1-c1cnnc(NCC2COCCO2)n1 (stereo unspecified),2.5,7.4*,0.0,-1.3,0.9,2.1
COc1ccccc1C(=O)Nc1cccc(N(C)C)c1,3.8,15.8*,-0.3,-11.2,0.0,-9.3
COc1ccc(CCNc2nc(NC3CCN(Cc4ccccc4)CC3)nc3cc(OC)c(OC)cc23)cc1,1.1,8.0*,-0.1,-2.5,-0.1,10.5
CCc1c(C#N)c(N)nc(SCC(=O)c2cc3ccccc3oc2=O)c1C#N,1.1,9.9*,-0.1,-0.3,-0.4,15.4
CC1CN(CC(O)COc2ccc(S(=O)(=O)N3CCCC3)cc2[N+](=O)[O-])CC(C)O1 (stereo unspecified),28.5,5.7*,0.1,15.2,0.8,-3.5
Cc1ccccc1C(=O)NC(=S)Nc1cccc(C(=O)O)c1,-5.3,1.4,0.3,0.3,x,x
CCN(CC)C(=O)c1ccc(Sc2ccc(Br)cc2)c([N+](=O)[O-])c1,3.4,1.1,-0.2,4.9,x,x
CC(C(=O)N1c2ccccc2CC1C)N1CCN(c2ccccn2)CC1 (stereo unspecified),14.3,5.3*,0.5,13.2,0.4,-8.1
O=C(OCc1ccccc1)c1ccc([N+](=O)[O-])cc1,4.7,-0.7,0.0,7.5,x,x
COc1cc(/C=C/c2nc3cc(Cl)ccc3c(=O)n2-c2cccc(F)c2)cc(OC)c1OC,8.7,0.2,0.1,-6.6,x,x
COc1cccc(OCCOc2c(Cl)cc(-c3nc4sc5c(c4c(=O)[nH]3)CCCC5)cc2OC)c1,-1.4,0.2,0.0,3.2,x,x
Cc1sc2ncnc(Sc3nnc4ccccn34)c2c1C,9.8,2.7,0.2,-5.9,x,x
Cc1ccc(C(=O)Nc2ccc(C(=O)CN3C(=O)CSC3=O)cc2)cc1,23.7,5.8*,0.0,-1.7,-0.8,-4.2
Cc1cccc(/C=C2\Sc3ccc(C(=O)O)cc3N(C)C2=O)c1,-13.7,-0.2,-0.2,5.6,x,x
CCN(CC)C(=O)C1CCCN(c2nc(NCCOc3ccccc3)c3ncn(Cc4ccc(C(F)(F)F)cc4)c3n2)C1 (stereo unspecified),10.1,-0.3,0.0,0.4,x,x
O=C(CN1C(=O)[C@@H]2CCCN2C(=O)c2ccccc21)Nc1ccccc1F,3.9,-0.5,-0.1,8.4,x,x
COc1ccc(C)cc1-n1cnc2cc(C(=O)O)ccc21,3.8,7.7*,0.1,-3.7,-0.6,2.7
COc1ccc(NC(=O)Cc2nc3ccccc3[nH]2)cc1,3.0,18.5*,-0.1,37.9*,0.6,9.5
COc1ccc(-c2nc(C(N)=O)c3[nH]c(=O)n(-c4ccc(F)cc4)c3n2)cc1OC,1.2,-2.0,0.2,8.4,x,x
CC1CCC(C(C)C)C(OC(=O)CSc2cccc[n+]2[O-])C1 (stereo unspecified),-10.1,4.9*,-0.5,-12.7,-0.6,-5.1
O=C1N/C(=C/c2ccco2)C(=O)N1c1cccc(Cl)c1,-1.9,5.2*,0.1,-11.2,-0.6,0.7
O=C1CSC2(C(=O)Nc3ccccc32)N1c1ccc(I)cc1 (stereo unspecified),7.7,-0.6,-2.1,13.2,x,x
CCCOC(=O)c1ccc(NC(=O)c2cc(-c3ccc(Br)cc3)nc3ccccc23)cc1,-4.2,-0.6,-0.1,6.7,x,x
O=S1(=O)N=C(N(CCO)/N=C/c2cccc(O)c2O)c2ccccc21,1.5,5.9*,-0.2,-6.5,0.2,-5.8
CCOC(=O)c1ccc(N2NC(=O)/C(=C/c3ccc(C)o3)C2=O)cc1,5.2,0.6,-0.1,7.0,x,x
O=C1c2ccc([N+](=O)[O-])cc2C(=O)N1c1ccc(Cl)c(Cl)c1,6.7,6.9*,0.0,9.4,0.8,7.2
CCOc1ccccc1-n1nnnc1SCC(=O)N(C(C)C)C(C)C,4.9,-1.1,0.3,-5.5,x,x
